Assay results reported in PubChem BioAssay (NCI).
Compounds without any hit were thinned out: in the full panel of roughly 83,000, 20% have a hit.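 Method: cells in 96-well plates; compound added at one concentration; 48 h incubation; percent growth measured; values under 10 scored active.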 Unmarked numbers belong to inactive results. Calls of active or inactive are those of the source.

Experiments:
Assay in all cases: NCI-60 one-dose screen, 48 h (100 = growth as untreated, 0 = no growth, -100 = all killed)
Conditions in all cases: 10 µM unless noted
[1] = tested on: DU-145 prostate
[2] = tested on: K-562 leukemia
[3] = tested on: MALME-3M melanoma
[4] = tested on: MDA-MB-231 breast
[5] = tested on: RXF 393 renal
[6] = tested on: SF-268 CNS
[7] = tested on: SF-295 CNS
[8] = tested on: SF-539 CNS
[9] = tested on: M14 melanoma
[10] = tested on: UACC-257 melanoma

Compound | growth [1] | growth [2] | growth [3] | growth [4] | growth [5] | growth [6] | growth [7] | growth [8] | growth [9] | growth [10]
CCCCCCCCCCCCCCCCCC1=NC(C)(CO)CO1 (stereo not given) | 102% | 80.7% | 91.5% | 88.8% | 102% | 98.6% | 88.5% | 97.7% | 95.8% | 
CC(NNC(=S)N1CCCCCC1)c1ccc2ccccc2n1 (stereo not given) | 36.2% | 18.2% | 29.1% | 41.6% | 58.3% | 39.7% | -10.9% (active) | 18.6% | 21% | 
Cc1ccc(-c2c3c(N)nc(-c4ccncc4)nc3nc3c2c(C)nn3-c2ccccc2)cc1 | 32.6% | 28.9% | -2.14% (active) | 21.4% | 45.6% | 37.8% | 95% | 11.3% | 44.3% | 
O=[N+]([O-])c1ccc(NS(=O)(=O)c2ccc(Cl)c(Cl)c2)cc1 | 94% | 66.3% | 88% | 76% | 93.2% | 97% | 50.3% | 82.6% | 79% | 
O=C1/C(=C/c2ccccc2Cl)CCc2ccccc21 | 108% | 105% | 104% | 111% | 107% | 96.7% | 65.3% | 106% | 104% | 
CCN(Cc1cccc(S(=O)(=O)[O-])c1)c1ccc(C(=C2C=CC(=[N+](CC)Cc3cccc(S(=O)(=O)O)c3)C=C2)c2ccccc2S(=O)(=O)O)cc1 | 107% | 90.8% | 118% | 100% | 106% | 94.6% | 94.5% | 97.4% | 98.4% | 
COc1c(Br)cc(C(c2cc(Br)c(OC)c(Br)c2)c2ccccc2C(=O)O)cc1Br | 111% | 89.6% | 91.3% | 102% | 107% | 98.8% | 96% | 92.2% | 95.4% | 
O=C1Nc2ccc(Cl)cc2/C1=C/c1cccs1 | 105% | 103% | 95.9% | 70.6% | 94.3% | 88.8% | 94.3% | 85.3% | 101% | 
COc1cccc(CCN2C(=O)CCC3=C2CCC3=O)c1 | 114% | 106% | 100% | 78.2% | 112% | 119% | 97.6% | 97.8% | 83.8% | 
CCCCCCCCCCNCCSS(=O)(=O)O | 73.3% | 6.77% (active) | 106% | 76.3% | 104% | -35.9% (active) |  | 99.3% | 34.3% | 101%
CCOC(=O)C(C(=O)OCC)C1CCCCC1 | 107% | 104% | 96% | 108% | 107% | 99.1% |  | 99.4% | 102% | 96.3%
COC(=O)[C@H](Cc1cn(C)cn1)NC(=O)[C@@H](NC(=O)Nc1cc(C(F)(F)F)cc(C(F)(F)F)c1)C(C)C | -97.1% [100 µM] (active) | -53.5% [100 µM] (active) | -90.5% [100 µM] (active) | -90.2% [100 µM] (active) | -83.3% [100 µM] (active) | -89.4% [100 µM] (active) | -91% [100 µM] (active) |  | -92.8% [100 µM] (active) | -95.9% [100 µM] (active)
CNc1nc(NC2CCCC2)nc(Sc2ccc(OC)cc2)n1 | 26.5% [100 µM] | 9.58% [100 µM] (active) | -11.9% [100 µM] (active) | -30.9% [100 µM] (active) | 32% [100 µM] | 25.7% [100 µM] |  | 49.2% [100 µM] | 16.7% [100 µM] | 31.4% [100 µM]
COC(=O)[C@H](Cc1cnc[nH]1)NC(=O)[C@@H](NC(=O)Nc1cc(C(F)(F)F)cc(C(F)(F)F)c1)C(C)C | -100% [100 µM] (active) | -46% [100 µM] (active) | -94.4% [100 µM] (active) | -95.9% [100 µM] (active) | -89.3% [100 µM] (active) | -92.7% [100 µM] (active) |  | -95.7% [100 µM] (active) | -89% [100 µM] (active) | -87.6% [100 µM] (active)
CC(=O)c1ccc(NS(=O)(=O)c2ccc([N+](=O)[O-])cc2)cc1 | 111% | 82.1% | 115% | 88.9% | 104% | 104% |  | 97.8% | 107% | 105%
